The results in this text go back to PubChem BioAssay (NCATS).

Where “and” joins values, the source holds several entries; their conditions need not be identical. Equal values may be shown once. Records with an inconclusive call do not appear. Calls of active or inactive are those of the source. The call rests on the fitted dose curve; in most records, active means well fitted curve in the direction sought with a large enough effect; inconclusive means small, poorly fitted or top-dose-only effect, or another doubt; inactive means no such curve, though single readings can be large; an effect the other way counts as inactive or inconclusive.

Chain of Cellular tumor antigen p53 (Homo sapiens) (P04637 whole entry, looked up): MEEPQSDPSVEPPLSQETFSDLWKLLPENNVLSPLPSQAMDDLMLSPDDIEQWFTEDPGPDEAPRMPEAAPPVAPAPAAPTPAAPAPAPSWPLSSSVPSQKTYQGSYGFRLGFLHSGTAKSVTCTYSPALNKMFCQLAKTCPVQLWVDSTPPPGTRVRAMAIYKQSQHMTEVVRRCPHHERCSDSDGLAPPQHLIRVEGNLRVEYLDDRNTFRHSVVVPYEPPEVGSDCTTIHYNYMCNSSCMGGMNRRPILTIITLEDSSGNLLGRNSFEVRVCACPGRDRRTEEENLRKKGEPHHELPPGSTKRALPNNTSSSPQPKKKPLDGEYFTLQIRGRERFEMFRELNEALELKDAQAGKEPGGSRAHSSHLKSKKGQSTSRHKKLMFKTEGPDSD

One assay deals with Cellular tumor antigen p53 (Homo sapiens) (UniProt P04637). Briefly: Primary qHTS for small molecule compounds that upregulate eGFP-tagged delta133p53alpha (in N-terminal) cells. (AID 2060322).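 Further: cells pre-induced with doxycycline then dosed without doxycycline; 0% = DMSO vehicle and 100% = reference activator; nearly all actives have a fitted effect of over 75% in size.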 The note with it: NCI-H358 eGFP-delta133p53alpha fluorescence, 24 h; activation: active compounds read high. A digest of the protocol:
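NCI-H358 cells pre-induced 24 h with 10 ng/ml doxycycline for eGFP-delta133p53alpha, plated dox-free and exposed 24 h at 37C to titrated compounds. Fixed, Hoechst-stained; gated GFP peak intensity by laser scanning cytometry, normalized to DMSO (0%) and 57.5 uM 5-azacytidine (100%).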
As for `CN[C@H](CC(C)C)C(=O)N[C@H]1C(=O)N[C@@H](CC(N)=O)C(=O)N[C@H]2C(=O)N[C@H]3C(=O)N[C@H](C(=O)N[C@H](C(=O)O)c4cc(O)cc(O)c4-c4cc3ccc4O)[C@H](O)c3ccc(c(Cl)c3)Oc3cc2cc(c3O[C@@H]2O[C@H](CO)[C@@H](O)[C@H](O)[C@H]2O[C@H]2C[C@](C)(N)[C@H](O)[C@H](C)O2)Oc2ccc(cc2Cl)[C@H]1O`, the activation is -2.02% (inactive).

For the compound `Oc1ccc2ccccc2c1SSc1c(O)ccc2ccccc12`, the activation was -0.0951% (inactive).

As to `CC[C@H](C)C(=O)O[C@H]1CCC=C2C=C[C@H](C)[C@H](CC[C@@H]3C[C@@H](O)CC(=O)O3)[C@H]21`, the activation is -12.3% (inactive).

`O=c1c(-c2ccc(O)cc2)coc2cc(O)cc(O)c12`: the activation was -2.22% (inactive) and -24.3% (inactive) and -49.4% (inactive).

Turning to `CC(=O)N1CCN(c2ccc(OC[C@H]3CO[C@](Cn4ccnc4)(c4ccc(Cl)cc4Cl)O3)cc2)CC1`, the activation was -11.5% (inactive) and -0.0769% (inactive).

For `O=C(CCc1ccc(O)cc1)c1c(O)cc(O)cc1O`, the activation is 27.3% (inactive) and 7.98% (inactive).

Regarding `Cc1cnc(C(=O)NCCc2ccc(S(=O)(=O)NC(=O)NC3CCCCC3)cc2)cn1`, the activation was -31.3% (inactive) and -14.1% (inactive) and 0.362% (inactive).

On to `NCCCCNCCCN`, for which the activation is -3.21% (inactive) and -16.4% (inactive).

With `C1COC(NC(C2CC2)C2CC2)=N1`, the activation was 11% (inactive) and 4.18% (inactive).

A further assay has the same target. In words: Primary qHTS for small molecule compounds that upregulate eGFP-tagged delta133p53alpha (in C-terminal) cells. (AID 2060324). Further: potency means the concentration at half of the fitted maximal effect.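 On GFP increase (activation): 0% = DMSO wells and 100% = 57.5 µM 5-azacytidine.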 The note with it: NCI-H358 delta133p53alpha-eGFP (C-terminal tag), GFP fluorescence imaging, 24 h; series mostly up to 57.5 µM; GFP increase (activation): at the top concentration. In outline: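 Readout: filtered GFP peak intensity of gated cells (laser scanning cytometer), normalized plate-wise to intraplate controls, DMSO wells = 0% activity. Cells: NCI-H358 D133p53a-eGFP, dox 100 ng/ml 24 h beforehand, then compound 24 h, 37 °C.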
As for `Cc1cc(C(C)(C)C)cc(C)c1CC1=NCCN1`, the “GFP increase (activation)” value was 3.04% (inactive).

For `COc1ccc(CCN(C)CCCC(C#N)(c2ccc(OC)c(OC)c2)C(C)C)cc1OC` (centres undefined), the “GFP increase (activation)” value is -4.96% (inactive).

Take `Cc1cc(C)c(/C=C2\C(=O)Nc3ccccc32)[nH]1`: the Potency is 30.1 µM (active).

On to `Cc1cc(Cl)ccc1OCCCC(=O)NO`, for which the “GFP increase (activation)” value was -11.4% (inactive).

For `NCCc1ccc(O)c(O)c1`, the “GFP increase (activation)” value was -0.0732% (inactive).

On to `Clc1ccc(C(c2ccc(Cl)cc2)n2cc[n+](CC(OCc3ccc(Cl)cc3Cl)c3ccc(Cl)cc3Cl)c2)cc1` (centres undefined), for which the “GFP increase (activation)” value was -3.41% (inactive).

For `O=C1CCC(N2C(=O)c3ccccc3C2=O)C(=O)N1` (centres undefined), the “GFP increase (activation)” value is -6.52% (inactive).

With `CC(C)Cc1ccc(C(C)C(=O)O)cc1` (centres undefined), the “GFP increase (activation)” value is -1.54% (inactive).

Regarding `NC(N)=NC(=O)c1nc(Cl)c(N)nc1N`, the “GFP increase (activation)” value is 0.561% (inactive).

`CN1CCC(=C2c3ccccc3CC(=O)c3sccc32)CC1`: the “GFP increase (activation)” value was 3.43% (inactive).

Consider `OC(CCN1CCCCC1)(c1ccccc1)C1CC2C=CC1C2` (centres undefined), for which the “GFP increase (activation)” value is 0.301% (inactive).

In the case of `Oc1ccc(/C=C/c2cc(O)cc(O)c2)cc1`, the “GFP increase (activation)” value was 9.65% (inactive).

On to `COc1cc(SC)ccc1C(=O)N1CCC(Cc2ccccc2)CC1`, for which the “GFP increase (activation)” value is 1.29% (inactive).

Turning to `CS(=O)(=O)Nc1ccc([N+](=O)[O-])cc1Oc1ccccc1`, the “GFP increase (activation)” value was 4.29% (inactive).

In the case of `Nc1nc(N)c(N=O)c(OCC2CCCCC2)n1`, the “GFP increase (activation)” value is 16.9% (inactive).

Take `Nc1nc2c(ncn2COCCO)c(=O)[nH]1`: the “GFP increase (activation)” value is -8.18% (inactive).

`O=C(c1ccc(OCCN2CCCCC2)cc1)c1c(-c2ccc(O)cc2)sc2cc(O)ccc12`: the “GFP increase (activation)” value was 6.43% (inactive).

Consider `C[C@H]1O[C@@H](n2cc(F)c(=O)[nH]c2=O)[C@H](O)[C@@H]1O`, for which the “GFP increase (activation)” value is 10.6% (inactive).

As for `Nc1c2c(nc3ccccc13)CCCC2`, the “GFP increase (activation)” value was 0.254% (inactive).

`NC12CC3CC(CC(C3)C1)C2`: the “GFP increase (activation)” value is -4.51% (inactive).

`Cc1cccc(-c2[nH]c(C(C)(C)C)nc2-c2ccc3nccnc3c2)n1`: the “GFP increase (activation)” value is -8.86% (inactive).

With `CC1COc2c(N3CCN(C)CC3)c(F)cc3c(=O)c(C(=O)O)cn1c23` (centres undefined), the “GFP increase (activation)” value is -9.22% (inactive).

For `CCN1CCCC1CNC(=O)c1cc(S(=O)(=O)CC)c(N)cc1OC` (centres undefined), the “GFP increase (activation)” value is 0.138% (inactive).

Take `Cc1ccc(N(CC2=NCCN2)c2cccc(O)c2)cc1`: the “GFP increase (activation)” value is -0.397% (inactive).

Regarding `CCn1cc(C(=O)O)c(=O)c2cc(F)c(N3CCNC(C)C3)c(F)c21` (centres undefined), the “GFP increase (activation)” value was -8.02% (inactive).

With `CC(C[N+](C)(C)C)OC(N)=O` (centres undefined), the “GFP increase (activation)” value is -2.93% (inactive).

`CC(C)(Oc1ccc(C2CC2(Cl)Cl)cc1)C(=O)O` (centres undefined): the “GFP increase (activation)” value was -3.61% (inactive).

Regarding `NC(=O)c1ncn([C@@H]2O[C@H](CO)[C@@H](O)[C@H]2O)n1`, the “GFP increase (activation)” value was -3.53% (inactive).

Regarding `CN(C)CCC=C1c2ccccc2C=Cc2ccccc21`, the “GFP increase (activation)” value was -0.891% (inactive).

Turning to `CN1CCC(=C2c3ccccc3C=Cc3ccccc32)CC1`, the “GFP increase (activation)” value is 13.4% (inactive).

Take `CC(C)c1ccc2c(c1)c(SC(C)(C)C)c(CC(C)(C)C(=O)O)n2Cc1ccc(Cl)cc1`: the “GFP increase (activation)” value was -4.01% (inactive).

For the compound `CN[C@H](CC(C)C)C(=O)N[C@H]1C(=O)N[C@@H](CC(N)=O)C(=O)N[C@H]2C(=O)N[C@H]3C(=O)N[C@H](C(=O)N[C@H](C(=O)O)c4cc(O)cc(O)c4-c4cc3ccc4O)[C@H](O)c3ccc(c(Cl)c3)Oc3cc2cc(c3O[C@@H]2O[C@H](CO)[C@@H](O)[C@H](O)[C@H]2O[C@H]2C[C@](C)(N)[C@H](O)[C@H](C)O2)Oc2ccc(cc2Cl)[C@H]1O`, the “GFP increase (activation)” value is 1.13% (inactive).

For `Oc1ccc2ccccc2c1SSc1c(O)ccc2ccccc12`, the “GFP increase (activation)” value was 3.02% (inactive).

For the compound `CC[C@H](C)C(=O)O[C@H]1CCC=C2C=C[C@H](C)[C@H](CC[C@@H]3C[C@@H](O)CC(=O)O3)[C@H]21`, the “GFP increase (activation)” value was -3.23% (inactive).

As to `O=c1c(-c2ccc(O)cc2)coc2cc(O)cc(O)c12`, the “GFP increase (activation)” value is 1% (inactive).

Take `CC(=O)N1CCN(c2ccc(OC[C@H]3CO[C@](Cn4ccnc4)(c4ccc(Cl)cc4Cl)O3)cc2)CC1`: the “GFP increase (activation)” value is -8.97% (inactive).

Turning to `O=C(CCc1ccc(O)cc1)c1c(O)cc(O)cc1O`, the “GFP increase (activation)” value is -1.91% (inactive).

For the compound `Cc1cnc(C(=O)NCCc2ccc(S(=O)(=O)NC(=O)NC3CCCCC3)cc2)cn1`, the “GFP increase (activation)” value was -3.3% (inactive).

For the compound `NCCCCNCCCN`, the “GFP increase (activation)” value was 3.11% (inactive).

`C1COC(NC(C2CC2)C2CC2)=N1`: the “GFP increase (activation)” value is 1.13% (inactive).
